About 5,700 (36%) of roughly 16,000 compounds were called active. Not shown: some 24% with an inconclusive outcome. The list shows a part of the results. Values without a mark were called inactive. Calls follow the shape of the dose curve; as a rule, active = well fitted curve in the direction sought with a large enough effect; inconclusive = small, poorly fitted or top-dose-only effect, or effect the other way; inactive = no such curve, though single readings can be large or run the other way.
The compounds below were run against Cytochrome P450 1A2 (Homo sapiens) (UniProt P05177) (assay: Cytochrome panel assay with activity outcomes). Settings: recombinant CYP, pro-luciferin dealkylation, luminescence, p450-cyp1a2; series mostly up to 57.1 µM.
% is scaled to controls: 0 for no effect and ±100 for the full control effect.

Sequence of Cytochrome P450 1A2 (Homo sapiens) (P05177 whole entry, looked up): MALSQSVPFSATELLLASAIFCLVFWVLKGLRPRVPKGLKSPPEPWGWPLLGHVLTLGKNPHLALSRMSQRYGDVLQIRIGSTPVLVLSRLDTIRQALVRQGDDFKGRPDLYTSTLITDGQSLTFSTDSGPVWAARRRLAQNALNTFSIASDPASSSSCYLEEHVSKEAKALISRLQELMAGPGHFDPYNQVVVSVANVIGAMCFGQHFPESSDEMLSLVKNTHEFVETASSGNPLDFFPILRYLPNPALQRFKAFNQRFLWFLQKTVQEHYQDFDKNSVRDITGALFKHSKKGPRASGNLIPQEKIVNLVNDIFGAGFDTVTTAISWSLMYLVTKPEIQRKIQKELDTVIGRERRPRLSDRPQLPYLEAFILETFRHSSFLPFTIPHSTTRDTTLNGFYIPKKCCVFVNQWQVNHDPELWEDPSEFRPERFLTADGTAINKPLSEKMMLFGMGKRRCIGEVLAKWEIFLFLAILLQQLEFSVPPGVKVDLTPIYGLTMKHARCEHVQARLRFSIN

Compound | AC50 | activity, negative = inhibition
Cc1ccc(CN2C(=O)CCC2C(=O)NCc2cccnc2)cc1 (centres undefined) | inactive | –
COC(=O)C1(Cc2ccccc2)C2c3cc(C(=O)N4CCCC4)n(Cc4ccc(OC(F)(F)F)cc4)c3CC2CN1C(=O)c1ccccc1 (centres undefined) | inactive | –
C/C(CCC(=O)OC[C@@H]1O[C@H](C#Cc2ccccc2)C=C[C@@H]1Oc1ccc(C)cc1)=N/O[C@@H](C)CN1CCCCc2nc(C)c(C)cc21 | – | -3.03% [at 11.4 µM]
Cc1cccc(C(=O)NCN2CCN(c3ccccc3C#N)CC2)c1 | 20 µM (active) | –
Cc1ccc(Cl)c(Nc2ccccc2C(=O)O)c1Cl | inactive | –
COC(=O)C1=C(N)Oc2cc(C)n(CC3CCCO3)c(=O)c2C1c1ccccc1OC (centres undefined) | inactive | –
CN(CCCNC(=O)c1ccc(/C=N/O)nc1)CCCN(C)Cc1ccccc1 | inactive | –
CC(C)CNC(=O)CCCc1c[nH]c2ccccc12 | 14.1 µM (active) | –
N[C@@H](CSCc1ccc(I)cc1)C(=O)O | – | -12% [at 2.29 µM]
C(=N/Nc1nnc2c(n1)[nH]c1ccccc12)/c1cccnc1 | 0.631 µM (active) | –
COc1ccc(-n2c(C)n[nH]c2=O)cc1OC | inactive | –
COc1ccc(C(=O)OC(C)CN2CCN(C)CC2)cc1OC (centres undefined) | inactive | –
O=C1C2Sc3[nH]c(=O)sc3C(c3ccccc3)C2C(=O)N1c1ccc(Cl)cc1 (centres undefined) | inactive | –
CCOC(=O)C1(S(=O)(=O)c2ccccc2)CCN(Cc2ccccc2)CC1 | inactive | –
NC(N)=N/N=C\c1ccc(O)c(C(=O)O)c1 | – | -11.9% [at 2.29 µM]
COC(=O)C1C(=O)C2=C(CC1C)NC(=O)CC2c1cccc(C)c1 (centres undefined) | inactive | –
C=C1c2cccc(O)c2C(O)=C2C(=O)[C@@]3(O)C(O)=C(C(N)=O)C(=O)[C@@H](N(C)C)[C@@H]3[C@@H](O)[C@H]12 | inactive | –
C/C(=N\N=C1\NC(=O)CC(C(=O)O)S1)c1cccs1 (centres undefined) | inactive | –
CCNc1ncc2nc(-c3ccc(Cl)cc3)c(=O)n(C[C@H]3CCCO3)c2n1 | 0.794 µM (active) | –
COCCn1c(=O)cnc2cnc(Oc3ccccc3)nc21 | 15.8 µM (active) | –
O=C(CN1C(=O)c2cccc3cccc(c23)C1=O)N1CCCCCC1 | 14.1 µM (active) | –
Cc1ccc(OCC(=O)Nc2ccc(S(=O)(=O)Nc3onc(C)c3C)cc2)cc1 | inactive | –
C[n+]1cccc(CNC(=O)/C=N/O)c1 | inactive | –
O=S(=O)(Cc1cc(Oc2ccccc2)nc(-c2ccccc2)n1)c1ccccc1 | 0.708 µM (active) | –

Compound | AC50 | activity, negative = inhibition
O=C(O)C1C2CCC(C2)C1C(=O)NCc1ccco1 (centres undefined) | inactive | –
C[N@+]1(CCC(=O)c2ccccc2)CC[C@H]2CC[C@H](C2)C1 | – | -19% [at 11.4 µM]
COC(=O)Nc1nc2ccc(SC(C)C)cc2[nH]1 | 0.501 µM (active) | –
COCC(=O)N/N=C/c1ccc(Sc2nc3ccccc3s2)o1 | 15.8 µM (active) | –
c1ccc2c(NC3CCNCC3)nc(-c3ccoc3)nc2c1 | 15.8 µM (active) | –
O=C(CSc1ccccc1C(=O)O)NCc1ccco1 | inactive | –
FC(F)(F)c1nc2ccccc2nc1N/N=C\c1ccccc1 | 0.562 µM (active) | –
O=C(N/N=C/c1ccco1)c1ccccn1 | 6.31 µM (active) | –
Cc1ccc(N2C(=O)CC(c3ccsc3)C3=C2CC(C)(C)CC3=O)cc1 (centres undefined) | inactive | –
O=C(O)CCCSc1nc2ccccc2s1 | – | -16.9% [at 11.4 µM]
COC(=O)[C@@H]1C[C@H]1[C@@H](NC(=O)c1cccnc1)c1ccccc1 | 12.6 µM (active) | –
OC(CCN1CCCCC1)(c1ccccc1)c1ccccc1 | inactive | –
CN1c2ccccc2C(O)=C(C(=O)Nc2ccccc2)S1(=O)=O | inactive | –
C=CCCC(=O)Nc1nc(C)c(-c2csc(Nc3ccc(Cl)cc3)n2)s1 | 5.01 µM (active) | –
Cc1ccccc1C(=O)c1c[nH]c(C(=O)NCc2cccs2)c1 | 10 µM (active) | –
CN(C)CCO[C@](C)(c1ccccc1)c1ccccn1 | inactive | –
O=C1CC(N2CCN(C(c3ccccc3)c3ccccc3)CC2)C(=O)N1Cc1ccc(N2CCCC2=O)cc1 (centres undefined) | inactive | –
O=C(N/N=C/C=C/c1ccc([N+](=O)[O-])cc1)c1cccs1 | inactive | –
O=C(N/N=C/c1cccc(F)c1)c1csc2c1CCCC2 | 4.47 µM (active) | –
Cn1c(=O)c(-c2ccc(Cl)cc2)nc2cnc(OCc3ccccc3)nc21 | 0.794 µM (active) | –
Cc1noc(C)c1C(=O)N1CCC2(CCCN(Cc3ccc(C#N)cc3)C2)CC1 | inactive | –
CCCCN1CCCC[C@H]1C(=O)Nc1c(C)cccc1C | 5.01 µM (active) | –
Cc1cc(-c2cc(-c3ccc(Cl)cc3)nc(N)c2C#N)co1 | 8.91 µM (active) | –
CCCCNCCOCCSc1ccc(Cl)cc1 | 12.6 µM (active) | –

Compound | AC50 | activity, negative = inhibition
Cc1ccc(C(=O)C(OC(=O)CN2C(=O)c3ccccc3C2=O)c2ccccc2)cc1 (centres undefined) | inactive | –
Cc1ccccc1Cn1nc(C)c(NC(=O)c2sc3ccccc3c2Cl)c1C | 2.24 µM (active) | –
CCC(C)c1ccc(Nc2ncccc2C#N)cc1 (centres undefined) | 5.01 µM (active) | –
COc1ccc(C(=O)Nc2ccc(C(=O)OCC(=O)c3ccccc3)cc2)cc1 | inactive | –
CCn1c(/C=C2/C(=O)N(C)c3ccccc32)nc2ccccc2c1=O | 1 µM (active) | –
Cc1ccc(CNC(=O)CCNS(=O)(=O)c2ccc3c(c2)c(=O)n(C)c(=O)n3C)cc1 | inactive | –
Cc1onc(-c2c(Cl)cccc2Cl)c1C(=O)Nc1ccc2c(c1)OCO2 | 3.16 µM (active) | –
Cc1nc2cnc(N3CCN(C)CC3)nc2n(Cc2cccs2)c1=O | 12.6 µM (active) | –
CCCCc1c(O)nc(SCCN(C)C)n(-c2ccccc2)c1=O | inactive | –
NC(N)=Nc1nc2ccc([N+](=O)[O-])cc2[nH]1 | 3.16 µM (active) | –
COC(=O)N1CCC2(CC1)CN(c1ccncc1)C2 | inactive | –
O=C(Cc1ncc(C(F)(F)F)cc1Cl)Nc1cccc(Br)c1 | 17.8 µM (active) | –
CCC[C@H]1C[C@H](C(=O)N[C@H]([C@@H]2O[C@H](SC)[C@@H](O)[C@H](O)[C@@H]2O)[C@H](C)O)N(C)C1 | inactive | –
COC(=O)N1CCC2(CC1)CN(C(=O)Nc1ccccc1)C2 | inactive | –
Cc1cnc(CNc2nc(-c3cccnc3)nc3ccccc23)cn1 | 2.51 µM (active) | –
Cc1cccc(NC(=O)C23CCC(C)(C2Br)C3(C)C)c1 (centres undefined) | 15.8 µM (active) | –
CN1C(=O)NC(c2ccc(O)cc2)C(C(=O)c2cccs2)C1(O)C(F)(F)F (centres undefined) | inactive | –
CC(C)c1cccc2nc3c(c(C(C)(C)C)c12)Cn1c-3cccc1=O | 12.6 µM (active) | –
CCCN1CCC(=NNC(=O)c2ccc(Br)o2)CC1 | 8.91 µM (active) | –
Cc1ccc2nc(-c3cccnc3)oc2c1 | 5.01 µM (active) | –
CCCc1nnc(NC(=O)CCC(=O)N2CCN(c3ccccn3)CC2)s1 | inactive | –
CCN(CC)S(=O)(=O)c1cccc(C(=O)N[C@H](C(=O)OCC(=O)NC(=O)NC)C(C)C)c1 | inactive | –
COc1cccc(-c2ccc3ncnc(Nc4ccccc4)c3c2)c1 | 1 µM (active) | –
c1ccc(-c2n[nH]c(-c3ccccc3)c2-c2nc3ccccc3[nH]2)cc1 | 8.91 µM (active) | –

Compound | AC50 | activity, negative = inhibition
O=C(Nc1ccc(S(=O)(=O)N2CCOCC2)cc1)c1ccc(CN2CCc3ccccc3C2)cc1 | inactive | –
COc1cc(NC(=O)c2cc3nc(-c4ccccc4)cc(-c4ccccc4)n3n2)cc(OC)c1OC | inactive | –
COCC(=O)Nc1c(I)c(C(=O)NC[C@@H](O)CO)c(I)c(C(=O)N(C)C[C@@H](O)CO)c1I | – | 0.0909% [at 25.6 µM]
COc1ccc(-c2cc(C(F)(F)F)n3nc(C(=O)NCc4ccco4)c(Cl)c3n2)cc1 | 3.55 µM (active) | –
CN(CCc1ccccn1)c1ccc2c(c1)Cc1ccccc1-2 | 0.631 µM (active) | –
COC(=O)[C@@]1(Cc2ccccc2)[C@H]2c3cc(C(=O)N4CCCC4)n(CCc4ccccn4)c3C[C@H]2CN1C(=O)c1ccccc1 | inactive | –
CNc1nc(C)cc(C)c1S(=O)(=O)c1ccc(C)cc1 | inactive | –
COCCn1c(C)cc2c(c1=O)C(c1ccccc1F)C(C#N)=C(N)O2 (centres undefined) | inactive | –
COc1ccc(COC(=O)N/N=C2/C[C@@H](O)[C@@H](O)[C@@H]3[C@H]4C(=O)N(c5ccc(F)cc5F)C(=O)[C@@H]4CC[C@H]23)cc1 | – | -6.28% [at 11.4 µM]
NC(N)=Nc1ccc(-c2ccc(N=C(N)N)cc2)cc1 | – | -1.39% [at 11.4 µM]
O=P(O)(COc1ccccc1)COc1ccccc1 | inactive | –
NNc1nncc2ccccc12 | 1 µM (active) | –
[O-][n+]1c(CN2CCCCC2)nc2cccc3c2c1-c1ccccc1-3 | 1.58 µM (active) | –
O=C1CCC[C@@H](C(C(=O)OCc2ccccc2)C(=O)OCc2ccccc2)C1 | – | -9.68% [at 11.4 µM]
O=C(O)c1nn(-c2ccccc2)nc1-c1nn(-c2ccccc2)nc1C(=O)O | inactive | –
Fc1ccc(SCCc2ccncc2)cc1 | 0.562 µM (active) | –
CC1CC(C)CN(CCCNC(=O)C2CCCN(c3nnc(N4CCCC4=O)s3)C2)C1 (centres undefined) | inactive | –
Fc1cccc(/C=N\N=C/c2cccc(F)c2)c1 | 0.2 µM (active) | –
OC[C@@H]1O[C@@H](O)[C@H](N=Cc2ccc3c(c2)OCO3)[C@@H](O)[C@@H]1O | – | -24.4% [at 2.29 µM]
O=C(O)c1cccnc1 | – | -3.39% [at 25.6 µM]
CN1CCN(c2nc(-c3cccnc3)nc3ccccc23)CC1 | 3.16 µM (active) | –
CN1CCc2cc(NC(=O)Nc3cccnc3)ccc21 | 0.0794 µM (active) | –
